Consider 52 compounds from PubChem BioAssay (NCATS).

Each structure is given as a SMILES string. Values joined by “and” are separate entries in the source; they are usually repeats but may differ in a detail not shown here. Identical values can stand only once. Results filed as inconclusive are left out. Values without a mark were called inactive. Active and inactive are the calls of the source. Unless noted, calls follow the shape of the full dose curve. Bridge positions count the residues as written; N and C are the ends. Square brackets hold non-standard residues; d marks the D form. Peptide text beside a SMILES is read from it. hArg = N=C(N)NCCCC[C@H](N)C(=O)O; Mpa = O=C(O)CCS

The nature of experiment [1]: qHTS for Inhibitors of the Functional Ribonucleoprotein Complex (vRNP) of Lassa (LASV) Arenavirus: LASV Primary Screen - GLuc reporter signal (AID 1347082; calls by dose curve; tested in HEK293 reporter line; also: nearly all actives have a fitted effect of over 60% in size; as to activity change, negative = inhibition: series mostly up to about 57 µM). (In general: In qHTS, concentration-response curves come from the screen itself.)
Experiment [2] in a line: qHTS for Inhibitors of the Functional Ribonucleoprotein Complex (vRNP) of Lassa (LASV) Arenavirus: Viability assay - alamar blue signal for LASV Primary Screen (AID 1347083; calls by dose curve; tested in HEK293 reporter line; also: nearly all actives have a fitted effect of over 80% in size; as to activity change, negative = reduced viability: series mostly up to about 57 µM).
Experiment [3] in a line: qHTS for Inhibitors of the Functional Ribonucleoprotein Complex (vRNP) of Lymphocytic Choriomeningitis Arenaviruses (LCMV): Viability assay - alamar blue signal for LCMV Primary Screen (AID 1347085; calls by dose curve; tested in HEK293 reporter line; also: nearly all actives have a fitted effect of over 80% in size; as to activity change, negative = lower viability: series mostly up to about 57 µM).
For experiment [4], the target named is Nucleoprotein (Lymphocytic choriomeningitis virus (strain Armstrong)) (UniProt P09992). Put plainly: qHTS for Inhibitors of the Functional Ribonucleoprotein Complex (vRNP) of Lymphocytic Choriomeningitis Arenaviruses (LCMV): LCMV Primary Screen - GLuc reporter signal (AID 1347086). Also: nearly all actives have a fitted effect of over 70% in size. As to activity change, negative = inhibition: series mostly up to about 57 µM.
Chain of Nucleoprotein (Lymphocytic choriomeningitis virus (strain Armstrong)) (P09992 whole entry, looked up): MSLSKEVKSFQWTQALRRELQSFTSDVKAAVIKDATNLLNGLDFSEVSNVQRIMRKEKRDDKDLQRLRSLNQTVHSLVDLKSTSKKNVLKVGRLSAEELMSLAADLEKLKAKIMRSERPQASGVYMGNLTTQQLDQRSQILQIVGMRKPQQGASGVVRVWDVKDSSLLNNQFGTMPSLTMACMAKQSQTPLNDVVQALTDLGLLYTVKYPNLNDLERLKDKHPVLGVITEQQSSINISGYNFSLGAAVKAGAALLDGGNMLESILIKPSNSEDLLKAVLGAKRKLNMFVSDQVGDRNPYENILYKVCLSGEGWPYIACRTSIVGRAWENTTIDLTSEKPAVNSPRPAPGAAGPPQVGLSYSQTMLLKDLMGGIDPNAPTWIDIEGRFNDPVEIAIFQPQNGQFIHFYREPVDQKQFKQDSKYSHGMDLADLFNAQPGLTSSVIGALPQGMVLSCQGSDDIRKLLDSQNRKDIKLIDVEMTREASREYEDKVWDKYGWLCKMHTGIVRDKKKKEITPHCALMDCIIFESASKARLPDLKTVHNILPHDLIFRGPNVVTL
% is scaled to controls: 0 for no effect and ±100 for the full control effect; potency is read from the fitted curve at half-maximal effect.

For the compound `Cc1cccc(CN2CCN(C(c3ccccc3)c3ccc(Cl)cc3)CC2)c1` (stereo not drawn), the Potency result in experiment [1], in experiment [2], in experiment [3] and in experiment [4] was “inactive” each time.

With `O=C(Nc1ccc([N+](=O)[O-])cc1)Nc1ccc([N+](=O)[O-])cc1`, the Potency result in experiment [1], in experiment [2], in experiment [3] and in experiment [4] was “inactive” in each case.

As for `CN1CCCN(C(c2ccccc2)c2ccc(Cl)cc2)CC1` (stereo not drawn), the Potency result in experiment [1], in experiment [2], in experiment [3] and in experiment [4] was “inactive” throughout.

For `CCc1oc2ccccc2c1C(=O)c1cc(Br)c(O)c(Br)c1`, the Potency entry in experiment [1], in experiment [2], in experiment [3] and in experiment [4] was “inactive” in each case.

With `CC(C)C[C@@H]1[C@H](c2ccccc2)OC(=O)N1CCCN1CCCCCC1`, the Potency result in experiment [1], in experiment [2], in experiment [3] and in experiment [4] was “inactive” in each case.

For `CC1=C(CC(=O)O)c2cc(F)ccc2/C1=C\c1ccc(S(C)(=O)=O)cc1`, the Potency result in experiment [1], in experiment [2], in experiment [3] and in experiment [4] was “inactive” throughout.

Take `COc1ccc(CCN(C)CCCC(C#N)(c2cc(OC)c(OC)c(OC)c2)C(C)C)cc1OC` (stereo not drawn): the Potency entry in experiment [1], in experiment [2], in experiment [3] and in experiment [4] was “inactive” in each case.

`CC(C)NCC(O)COc1ccc(COCCOC(C)C)cc1` (stereo not drawn): the Potency entry in experiment [1], in experiment [2], in experiment [3] and in experiment [4] was “inactive” each time.

For the compound `COc1ccc(CN(CCN(C)C)c2ncccn2)cc1`, the Potency result in experiment [1], in experiment [2], in experiment [3] and in experiment [4] was “inactive” in each case.

For `N#Cc1cc(NC(=O)C(=O)O)c(Cl)c(NC(=O)C(=O)O)c1`, the Potency result in experiment [1], in experiment [2], in experiment [3] and in experiment [4] was “inactive” throughout.

In the case of `CC(C)COCC(CN(Cc1ccccc1)c1ccccc1)N1CCCC1` (stereo not drawn), the Potency result in experiment [1], in experiment [2], in experiment [3] and in experiment [4] was “inactive” in each case.

For the compound `CO/N=C(\C(=O)O)c1csc(NC(=O)CCl)n1`, the Potency result in experiment [1], in experiment [2], in experiment [3] and in experiment [4] was “inactive” each time.

Consider `CO[C@]1(NC(=O)CSC(F)F)C(=O)N2C(C(=O)O)=C(CSc3nnnn3CCO)CO[C@H]21`, for which the Potency result in experiment [1], in experiment [2], in experiment [3] and in experiment [4] was “inactive” each time.

In the case of `CCOC(=O)C(C#N)=C(c1ccccc1)c1ccccc1`, the Potency entry in experiment [1], in experiment [2], in experiment [3] and in experiment [4] was “inactive” each time.

On to `COc1cc2c(cc1OC)-c1cc(=Nc3c(C)cc(C)cc3C)n(C)c(=O)n1CC2`, for which the Potency entry in experiment [1], in experiment [2], in experiment [3] and in experiment [4] was “inactive” each time.

`c1ccc2[nH]c(-c3cscn3)nc2c1`: the Potency result in experiment [1], in experiment [2], in experiment [3] and in experiment [4] was “inactive” each time.

As for `CC(=O)OCC(=O)[C@@]1(O)CC[C@H]2[C@@H]3CCC4=CC(=O)C=C[C@]4(C)[C@H]3[C@@H](O)C[C@@]21C`, the Potency result in experiment [1], in experiment [2], in experiment [3] and in experiment [4] was “inactive” in each case.

Consider `Cc1ccc(N(CC2=NCCN2)c2cccc(O)c2)cc1`, for which the Potency result in experiment [1], in experiment [2], in experiment [3] and in experiment [4] was “inactive” each time.

Turning to `CCCCN=C(N)N=C(N)N`, the Potency result in experiment [1], in experiment [2], in experiment [3] and in experiment [4] was “inactive” in each case.

Consider `CCOc1cc(N)c(Cl)cc1C(=O)NCC1CN(Cc2ccc(F)cc2)CCO1` (stereo not drawn), for which the Potency result in experiment [1], in experiment [2], in experiment [3] and in experiment [4] was “inactive” throughout.

Take `Nc1c2c(nc3ccccc13)CCCC2`: the Potency result in experiment [1], in experiment [2], in experiment [3] and in experiment [4] was “inactive” each time.

As to `CCCCOc1cc(C(=O)OCCN(CC)CC)ccc1N`, the Potency result in experiment [1], in experiment [2], in experiment [3] and in experiment [4] was “inactive” throughout.

As to `CC(=O)[C@@]1(O)CC[C@H]2[C@@H]3C[C@H](C)C4=CC(=O)CC[C@]4(C)[C@H]3CC[C@@]21C`, the Potency entry in experiment [1], in experiment [2], in experiment [3] and in experiment [4] was “inactive” each time.

Consider `CC(C)(C)C(=O)OCOC(=O)[C@@H]1N2C(=O)[C@@H](NC(=O)[C@H](N)c3ccccc3)[C@H]2SC1(C)C`, for which the Potency entry in experiment [1], in experiment [2], in experiment [3] and in experiment [4] was “inactive” throughout.

`Cc1c(N)cccc1C(F)(F)F`: the Potency entry in experiment [1], in experiment [2], in experiment [3] and in experiment [4] was “inactive” throughout.

As for `CCCN(CCC)C(=O)C(CCC(=O)OCCCN1CCN(CCOC(=O)Cc2c(C)n(C(=O)c3ccc(Cl)cc3)c3ccc(OC)cc23)CC1)NC(=O)c1ccccc1` (stereo not drawn), the Potency entry in experiment [1], in experiment [2], in experiment [3] and in experiment [4] was “inactive” each time.

Turning to `O=c1[nH]c(=O)c2[nH]c(=O)[nH]c2[nH]1`, the activity change, negative = inhibition in experiment [1] is -5.36% [at 11.5 µM]; in experiment [4], 20.2% [at 11.5 µM]. In experiment [2], the activity change, negative = reduced viability was 13.2% [at 11.5 µM]. In experiment [3], the activity change, negative = lower viability was -14.6% [at 11.5 µM].

For `CCN(CC)C(=O)C1CN2CCc3cc(OC)c(OC)cc3C2CC1OC(C)=O` (stereo not drawn), the Potency entry in experiment [1], in experiment [2], in experiment [3] and in experiment [4] was “inactive” in each case.

`CN1CCCN=C1COC(=O)C(O)(c1ccccc1)C1CCCCC1` (stereo not drawn): the Potency entry in experiment [1], in experiment [2], in experiment [3] and in experiment [4] was “inactive” throughout.

Consider `Clc1ccc(C(Cn2ccnc2)OCc2ccc(Sc3ccccc3)cc2)c(Cl)c1` (stereo not drawn), for which the Potency entry in experiment [1], in experiment [2], in experiment [3] and in experiment [4] was “inactive” in each case.

For `CC(=O)Oc1ccc(C(c2ccc(OC(C)=O)cc2)c2ccccn2)cc1`, the Potency result in experiment [1], in experiment [2], in experiment [3] and in experiment [4] was “inactive” each time.

`CNCCC(Oc1ccccc1OC)c1ccccc1` (stereo not drawn): the Potency entry in experiment [1], in experiment [2], in experiment [3] and in experiment [4] was “inactive” throughout.

For the compound `NCCc1ccc(O)c(O)c1`, the Potency result in experiment [1], in experiment [2], in experiment [3] and in experiment [4] was “inactive” each time.

On to `CCOC(=O)c1cccc(N)c1`, for which the Potency entry in experiment [1], in experiment [2], in experiment [3] and in experiment [4] was “inactive” throughout.

Take `O=C(O)CCC(=O)OC[C@@H](NC(=O)C(Cl)Cl)[C@H](O)c1ccc([N+](=O)[O-])cc1`: the Potency result in experiment [1], in experiment [2], in experiment [3] and in experiment [4] was “inactive” each time.

As for `CC[C@H](c1ccc(O)cc1)[C@@H](CC)c1ccc(O)cc1`, the Potency result in experiment [1], in experiment [2], in experiment [3] and in experiment [4] was “inactive” throughout.

Consider `CCCCN1CCCC1C(=O)Nc1c(C)cc(C)cc1C` (stereo not drawn), for which the Potency result in experiment [1], in experiment [2], in experiment [3] and in experiment [4] was “inactive” in each case.

`COC(=O)[C@H]1[C@H]2C[C@@H]3c4[nH]c5cc(OC)ccc5c4CCN3C[C@H]2C[C@@H](OC(=O)COc2ccc(OC)cc2)[C@@H]1OC`: the Potency result in experiment [1], in experiment [2], in experiment [3] and in experiment [4] was “inactive” each time.

`C1CCN2C[C@@H]3C[C@@H](CN4CCCC[C@@H]34)[C@H]2C1`: the Potency entry in experiment [1], in experiment [2], in experiment [3] and in experiment [4] was “inactive” in each case.

`O=c1ccc2ccccc2o1`: the Potency result in experiment [1], in experiment [2], in experiment [3] and in experiment [4] was “inactive” in each case.

As to `O=C(O)CN(CCOCCOCCN(CC(=O)O)CC(=O)O)CC(=O)O`, the Potency result in experiment [1], in experiment [2], in experiment [3] and in experiment [4] was “inactive” throughout.

With `CC(=O)Oc1c(C)c(C)c2c(c1C)CC[C@@](C)(CCC[C@H](C)CCC[C@H](C)CCCC(C)C)O2`, the Potency result in experiment [1], in experiment [2], in experiment [3] and in experiment [4] was “inactive” throughout.

For `c1ccc(CNCCNCc2ccccc2)cc1`, the Potency entry in experiment [1], in experiment [2], in experiment [3] and in experiment [4] was “inactive” throughout.

On to `O=c1[nH]cnc2c1ncn2[C@@H]1O[C@H](CO)[C@@H](O)[C@H]1O`, for which the Potency entry in experiment [1], in experiment [2], in experiment [3] and in experiment [4] was “inactive” throughout.

With `CN(C)CCCOC1(Cc2ccccc2)CCCCCC1`, the Potency entry in experiment [1], in experiment [2], in experiment [3] and in experiment [4] was “inactive” throughout.

As for `CCCCC1C(=O)N(c2ccccc2)N(c2ccccc2)C1=O`, the Potency result in experiment [1], in experiment [2], in experiment [3] and in experiment [4] was “inactive” in each case.

Turning to `C=Cc1c(C)c2cc3[nH]c(cc4nc(cc5nc(cc1[nH]2)C(C)=C5CCC(=O)O)C(CCC(=O)O)=C4C)c(C)c3C=C`, the Potency result in experiment [1], in experiment [2], in experiment [3] and in experiment [4] was “inactive” each time.

Consider `Cn1c(=O)c2c(ncn2CC2OCCO2)n(C)c1=O`, for which the Potency result in experiment [1], in experiment [2], in experiment [3] and in experiment [4] was “inactive” throughout.

`Cc1ncc(COP(=O)(O)O)c(C=O)c1O`: the Potency result in experiment [1], in experiment [2], in experiment [3] and in experiment [4] was “inactive” in each case.

Consider `NC1(c2ccc(-c3nc4ccn5c(=O)[nH]nc5c4cc3-c3ccccc3)cc2)CCC1`, for which the Potency was 19.3 µM (active) in experiment [1]; 2.73 µM (active) and 5.62 µM (active) in experiment [2]; 3.85 µM (active) in experiment [3]; 3.06 µM (active) in experiment [4].

For `Nc1cc(C(F)(F)F)ccc1S`, the Potency entry in experiment [1], in experiment [2], in experiment [3] and in experiment [4] was “inactive” in each case.

Consider `NC(=O)[C@@H]1CSSCCC(=O)N[C@@H](CCCCN=C(N)N)C(=O)NCC(=O)N[C@@H](CC(=O)O)C(=O)N[C@@H](Cc2c[nH]c3ccccc23)C(=O)N2CCC[C@H]2C(=O)N1` ([Mpa][hArg]GDWPC-NH2; disulfide 1-7), for which the Potency entry in experiment [1], in experiment [2], in experiment [3] and in experiment [4] was “inactive” in each case.
